Source: PubChem BioAssay
The source made the active and inactive calls.

Tests used:
[1] = molecular target: Albumin (Bos taurus) (UniProt P02769); assay: compounds binding labelled BSA control protein – biochemical, small-molecule microarray, Alexa647 label, 635/667 nm fluorescence, artefact control for SMM control protein annotation, profiling panel (AID 1118); conditions: BSA-A647 binding, fluorescence 635 nm, higher = more signal;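 further: score merges 667 nm emission intensity and signal-to-noise per printed compound spot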
[2] = probe aXIP binding to arrayed compounds – biochemical, NeuroSMM set, 635/667 nm fluorescence, primary screen (AID 1119); conditions: small-molecule microarray, higher = more signal, called active from +8 up or from −8 down;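 further: probe is the protein aXip251-270 applied at 1 µg/mL to compound-printed slides; binding of probe to printed compounds measured as 667 nm fluorescence plus signal to noise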
[3] = probe aNOTCH3 binding on compound microarray – biochemical, small-molecule microarray, 635/667 nm fluorescence, primary screen (AID 1120); conditions: higher = more signal;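 further: probe is a biotin-tagged antibody raised against NOTCH3 rather than NOTCH3 protein; score merges spot fluorescence near 667 nm with spot signal to noise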
[4] = probe aNOTCH2 binding on compound microarray – biochemical, small-molecule microarray, 635/667 nm fluorescence, primary screen (AID 1121); conditions: higher = more signal;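 further: score merges feature fluorescence read at 667 nm with its signal to noise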
[5] = molecular target: Carbonic anhydrase 2 (Homo sapiens) (UniProt P00918); assay: compounds binding carbonic anhydrase 2 – biochemical, small-molecule microarray, Alexa647-labelled CAII, profiling panel (AID 1122); conditions: CAII-A647 binding fluorescence, higher = more signal
[6] = COS7 lysate on small-molecule microarray, probe aHis, 635 nm (AID 1123); conditions: COS7 cell lysate, fluorescence, higher = more signal;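 further: z-score combines 667nm fluorescence intensity with signal-to-noise per printed compound spot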
[7] = probe aLAP1 signal on lysate-treated microarray – cell lysate, small-molecule microarray, COS7 lysate, primary screen (AID 1124); conditions: probe aLAP1, fluorescence, higher = more signal;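 further: lysate comes from COS7 cells expressing LAP1 and is applied at 0.3 µg/mL; score merges spot fluorescence near 667 nm with signal-to-noise over triplicate slides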
[8] = test system: Sam68 (KHDRBS1); assay: compounds binding KHDRBS1 protein – biochemical, small-molecule microarray, 635 nm fluorescence, primary screen (AID 1125); conditions: higher = more signal;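 further: score merges 667 nm channel intensity with signal to noise over triplicate slides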
[9] = test system: Chordin-like protein 2 (CHRDL2); assay: compounds binding chordin-like 2 – biochemical, small-molecule microarray, 635 nm fluorescence, primary screen (AID 1126); conditions: fluorescence 635 nm, higher = more signal;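 further: printed compound slides probed with Chrdl2 protein at 4 µg/mL for 1 h at 4 C; score merges 667 nm emission intensity with signal to noise over three replicate slides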
[10] = molecular target: Concanavalin-A (Canavalia ensiformis) (UniProt P02866); assay: compounds binding concanavalin A lectin – biochemical, small-molecule microarray, Alexa647 label, 635 nm, artefact control for SMM control protein annotation, primary screen (AID 1127); conditions: ConA-A647 binding fluorescence, higher = more signal;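 further: z combines 667 nm emission intensity with signal-to-noise across three replicate slides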
[11] = compounds binding Alexa647 anti-His antibody – biochemical, small-molecule microarray, 635 nm fluorescence, artefact control for SMM control protein annotation, primary screen (AID 1128); conditions: higher = more signal;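 further: score merges feature fluorescence with signal-to-noise for each printed compound spot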
[12] = test system: Human papillomavirus type 1a E7 protein (residues 1-88); assay: HPV1a E7 small-molecule binders, primary screen, biochemical, small-molecule microarray, residues 1-88, 635 nm (AID 1129); conditions: small-molecule microarray binding, fluorescence 635 nm; higher = more signal
[13] = molecular target: Focal adhesion kinase 1 (Homo sapiens) (UniProt Q05397); assay: PTK2 protein binding on printed compound slides – biochemical, small-molecule microarray, 635/667 nm fluorescence, BSA, DTT, primary screen (AID 1130); conditions: 635 nm fluorescence, higher = more signal;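 further: composite of spot emission at 667 nm and signal to noise over triplicate slides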
[14] = test system: Fibrinogen (Alexa647-labelled); assay: Alexa647-fibrinogen binding to printed small molecules – biochemical, small-molecule microarray, 635/667 nm fluorescence, artefact control for SMM control-protein annotation, profiling panel (AID 1131); conditions: fibrinogen-A647 binding fluorescence, higher = more signal;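 further: z-score merges 667 nm fluorescence with per-spot signal-to-noise over triplicate slides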
[15] = molecular target: Follistatin (Homo sapiens) (UniProt P19883); assay: FST protein binding to printed compounds – biochemical, small-molecule microarray, 635/667 nm fluorescence, primary screen (AID 1132); conditions: 635 nm fluorescence, higher = more signal
[16] = molecular target: Fibroblast growth factor 2 (Homo sapiens) (UniProt P09038); assay: basic fibroblast growth factor binding to printed compounds – biochemical, small-molecule microarray, 635/667 nm fluorescence, primary screen (AID 1133); conditions: FGF2, fluorescence 635/667, higher = more signal
[17] = JC-1 mitochondrial potential readout, lung cancer cells – cell-based, A549, JC-1 fluorescence, basal, 24 h, 100 nL, profiling panel (AID 1138); conditions: higher = more signal;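 further: A549 lung adenocarcinoma cells under basal conditions with no added stimulus; test concentration not given here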
[18] = test system: Lefty1; assay: Lefty1 protein binding to printed compounds – biochemical, small-molecule microarray, 635/667 nm fluorescence, primary screen (AID 1139); conditions: fluorescence 635/667, higher = more signal
[19] = test system: wheat germ agglutinin (Triticum aestivum), Alexa647-labelled; assay: Alexa647-WGA lectin binding to printed small molecules – biochemical, small-molecule microarray, 635/667 nm fluorescence, artefact control for SMM control-protein annotation, profiling panel (AID 1140); conditions: WGA-A647 binding, 635 nm fluorescence, higher = more signal;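 further: score merges 667 nm feature emission with signal to noise over triplicate slides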
[20] = molecular target: Luciferin 4-monooxygenase (Photinus pyralis) (UniProt P08659); assay: inhibition of purified Photinus pyralis luciferase – biochemical, luminescence, purified enzyme, 2006 set, primary screen (AID 1141); conditions: purified firefly luciferase, SteadyGlo luminescence, 30 min; higher = more signal, called active from +8 up or from −8 down;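 further: cell-free assay with purified firefly luciferase at 100 ng per well in PBS; test concentration not given here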
Luciferin 4-monooxygenase (Photinus pyralis), sequence (P08659 whole entry, looked up): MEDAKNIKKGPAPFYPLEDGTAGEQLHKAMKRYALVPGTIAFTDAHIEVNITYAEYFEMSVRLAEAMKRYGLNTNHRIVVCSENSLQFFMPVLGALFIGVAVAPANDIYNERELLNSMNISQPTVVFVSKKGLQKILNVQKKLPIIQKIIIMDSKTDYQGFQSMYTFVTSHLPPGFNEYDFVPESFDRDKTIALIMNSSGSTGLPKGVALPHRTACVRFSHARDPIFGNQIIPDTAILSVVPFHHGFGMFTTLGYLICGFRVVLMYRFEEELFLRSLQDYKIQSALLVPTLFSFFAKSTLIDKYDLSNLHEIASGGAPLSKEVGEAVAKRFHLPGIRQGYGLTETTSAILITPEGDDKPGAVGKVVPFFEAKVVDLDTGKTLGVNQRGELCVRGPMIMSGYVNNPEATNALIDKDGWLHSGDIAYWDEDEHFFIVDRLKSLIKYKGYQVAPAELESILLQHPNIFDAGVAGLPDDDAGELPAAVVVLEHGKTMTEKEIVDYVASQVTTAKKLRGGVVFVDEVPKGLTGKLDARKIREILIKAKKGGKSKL

Concanavalin-A (Canavalia ensiformis), sequence (P02866 whole entry, looked up): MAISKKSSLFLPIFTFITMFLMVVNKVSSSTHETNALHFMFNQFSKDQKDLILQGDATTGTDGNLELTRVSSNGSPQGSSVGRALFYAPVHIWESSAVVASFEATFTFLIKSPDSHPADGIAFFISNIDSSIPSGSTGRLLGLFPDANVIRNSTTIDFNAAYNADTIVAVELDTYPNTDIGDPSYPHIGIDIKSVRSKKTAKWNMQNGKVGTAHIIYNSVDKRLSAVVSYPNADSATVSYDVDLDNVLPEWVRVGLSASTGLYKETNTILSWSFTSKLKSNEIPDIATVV
Focal adhesion kinase 1 (Homo sapiens), sequence (Q05397 whole entry, looked up): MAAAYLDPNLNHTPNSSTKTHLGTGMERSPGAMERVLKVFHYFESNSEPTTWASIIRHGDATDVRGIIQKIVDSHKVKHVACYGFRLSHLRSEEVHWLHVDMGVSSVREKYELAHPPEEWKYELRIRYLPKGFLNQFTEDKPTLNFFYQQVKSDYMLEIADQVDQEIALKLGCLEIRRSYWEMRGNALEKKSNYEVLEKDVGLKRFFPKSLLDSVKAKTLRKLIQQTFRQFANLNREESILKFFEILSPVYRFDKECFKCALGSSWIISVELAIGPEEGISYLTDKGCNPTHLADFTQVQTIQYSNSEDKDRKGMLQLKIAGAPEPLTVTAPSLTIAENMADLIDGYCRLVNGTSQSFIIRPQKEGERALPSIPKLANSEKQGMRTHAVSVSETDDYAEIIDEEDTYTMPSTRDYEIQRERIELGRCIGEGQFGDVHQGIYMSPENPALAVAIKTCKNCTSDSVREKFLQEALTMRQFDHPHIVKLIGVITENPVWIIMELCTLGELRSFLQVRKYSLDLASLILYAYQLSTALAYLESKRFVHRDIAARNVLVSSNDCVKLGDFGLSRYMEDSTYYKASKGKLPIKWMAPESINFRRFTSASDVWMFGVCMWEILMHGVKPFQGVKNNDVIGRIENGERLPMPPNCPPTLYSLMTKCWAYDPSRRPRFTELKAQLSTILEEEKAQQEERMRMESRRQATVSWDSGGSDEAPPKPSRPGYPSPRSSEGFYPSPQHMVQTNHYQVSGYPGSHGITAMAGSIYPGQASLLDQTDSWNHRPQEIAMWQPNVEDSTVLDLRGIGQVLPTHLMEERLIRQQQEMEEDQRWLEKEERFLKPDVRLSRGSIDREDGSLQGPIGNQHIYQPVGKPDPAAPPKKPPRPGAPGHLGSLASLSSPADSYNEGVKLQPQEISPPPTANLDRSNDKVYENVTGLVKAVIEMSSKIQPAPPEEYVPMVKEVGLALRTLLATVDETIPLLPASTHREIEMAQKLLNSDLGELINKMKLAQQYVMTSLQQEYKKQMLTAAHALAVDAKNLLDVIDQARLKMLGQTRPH
Follistatin (Homo sapiens), sequence (P19883 whole entry, looked up): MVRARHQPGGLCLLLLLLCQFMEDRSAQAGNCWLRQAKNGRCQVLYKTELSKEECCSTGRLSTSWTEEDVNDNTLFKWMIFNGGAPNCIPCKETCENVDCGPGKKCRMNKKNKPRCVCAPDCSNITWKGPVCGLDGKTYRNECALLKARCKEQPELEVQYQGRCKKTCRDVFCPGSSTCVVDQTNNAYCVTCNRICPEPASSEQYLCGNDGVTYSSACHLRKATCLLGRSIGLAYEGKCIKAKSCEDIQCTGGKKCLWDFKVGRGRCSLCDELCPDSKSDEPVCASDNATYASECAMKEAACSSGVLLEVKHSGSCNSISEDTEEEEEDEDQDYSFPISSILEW
Albumin (Bos taurus), sequence (P02769 whole entry, looked up): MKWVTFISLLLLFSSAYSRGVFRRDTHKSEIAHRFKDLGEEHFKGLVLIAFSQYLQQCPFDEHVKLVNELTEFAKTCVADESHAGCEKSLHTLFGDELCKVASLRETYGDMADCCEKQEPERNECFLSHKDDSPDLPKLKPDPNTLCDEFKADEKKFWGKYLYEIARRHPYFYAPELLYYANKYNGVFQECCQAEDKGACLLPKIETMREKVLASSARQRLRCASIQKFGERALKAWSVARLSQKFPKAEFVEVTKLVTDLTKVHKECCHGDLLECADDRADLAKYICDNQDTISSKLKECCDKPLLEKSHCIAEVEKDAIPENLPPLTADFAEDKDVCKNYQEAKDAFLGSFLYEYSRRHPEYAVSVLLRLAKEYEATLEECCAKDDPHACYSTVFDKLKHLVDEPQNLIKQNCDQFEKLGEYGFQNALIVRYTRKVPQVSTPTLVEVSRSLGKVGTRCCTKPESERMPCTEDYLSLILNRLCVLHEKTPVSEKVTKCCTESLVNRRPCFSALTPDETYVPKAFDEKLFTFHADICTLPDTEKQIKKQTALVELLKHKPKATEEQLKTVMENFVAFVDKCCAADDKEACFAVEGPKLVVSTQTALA
Fibroblast growth factor 2 (Homo sapiens), sequence (P09038 whole entry, looked up): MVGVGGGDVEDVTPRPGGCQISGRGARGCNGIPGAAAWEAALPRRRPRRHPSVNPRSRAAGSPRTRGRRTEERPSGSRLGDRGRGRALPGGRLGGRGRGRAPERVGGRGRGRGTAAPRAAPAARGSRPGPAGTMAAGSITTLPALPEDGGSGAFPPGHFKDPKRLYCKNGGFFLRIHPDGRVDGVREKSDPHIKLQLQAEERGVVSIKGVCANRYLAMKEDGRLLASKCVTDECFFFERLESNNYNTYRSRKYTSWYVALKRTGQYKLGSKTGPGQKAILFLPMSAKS

Row | Structure (SMILES) | composite z-score [1] | composite Z-score [2] | composite z-score [3] | composite z-score [4] | composite z-score [5] | composite z-score [6] | composite z-score [7] | composite z-score [8] | composite z-score [9] | composite z-score [10] | composite z-score [11] | composite z-score [12] | composite z-score [13] | composite z-score [14] | composite z-score [15] | composite z-score [16] | z-score [17] | composite z-score [18] | composite z-score [19] | z-score [20]
1 | CCCNC(=O)[C@@H]1c2ccccc2C(=O)N(Cc2cc(C(F)(F)F)cc(C(F)(F)F)c2)[C@H]1c1ccc(CO)cc1 | -0.419 | -0.251 (inactive) | -0.0343 | -0.194 | 0.422 | 0.64 | 0.227 | 0.679 | -0.608 | 0.234 | 0.14 | 0.541 | 0.452 | 0.0967 | 0.652 | 0.213 | 0.904 | 0.0044 | 0.14 | -0.831 (inactive)
2 | C[C@@H](OCc1ccccc1)C1NC(=O)[C@@]23C(=O)N[C@@H](Cc4ccccc4)C2[C@H](C)[C@@]2(C)O[C@H]2C3/C=C/C/C=C\CNC(=O)[C@@H]2CCCN2C1=O (stereo not given in full) | -0.149 | -0.216 (inactive) | -0.0921 | -0.147 | 0.619 | -0.357 | -0.296 | -0.898 | 0.377 | -0.896 | -0.0278 | -0.443 | -0.709 | -0.632 | 0.0944 | 0.166 | 2.49 | 0.0078 | -0.927 | -1.45 (inactive)
3 | C=CCC1(CC=C)C[C@H]2CO[C@H](c3ccc(OC)cc3)N2C1=O | -1.14 | -0.258 (inactive) | -0.154 | -0.155 | 0.448 | -0.348 | 0.157 | -0.082 | 1.3 | 0.0736 | 0.413 | -0.154 | -0.256 | -0.78 | 1.23 | 0.15 | 1.31 | 0.458 | 1.28 | -1.13 (inactive)
4 | CCCNC(=O)[C@@]1(Sc2ccc(C)cc2)CC(=O)N(Cc2cc(C(F)(F)F)cc(C(F)(F)F)c2)[C@@H]1c1ccc(CO)cc1I | 0.502 | 0.414 (inactive) | -0.125 | 0.0042 | 0.883 | 0.918 | 0.349 | 0.354 | -0.605 | -0.12 | -0.187 | -0.574 | -0.101 | -0.0242 | -0.0247 | -1.22 | -0.283 | -0.487 | -0.405 | -0.839 (inactive)
5 | C#CCOc1ccc(C[C@H]2C(=O)O[C@H](Cc3ccccc3)[C@H](/C=C/C3CC3)N2CC#C)cc1 | -0.0855 | 0.319 (inactive) | -0.165 | -0.172 | 0.643 | -0.104 | 0.0683 | -0.0391 | 0.445 | -0.224 | -0.146 | 0.128 | 0.386 | 0.273 | -0.322 | -0.349 | 4.32 | -0.433 | -0.311 | -0.968 (inactive)
6 | C#CCN1C(C(=O)OCC)OC[C@H]1c1ccccc1 (stereo not given in full) | -0.0202 | 0.369 (inactive) | -0.128 | -0.0861 | -0.0406 | 4.71 | 0.847 | 0.487 | 0.602 | 0.303 | 0.264 | -0.334 | 5.01 | 0.559 | 0.552 | 0.469 | 0.833 | 0.732 | 0.299 | -0.547 (inactive)
